# From PubChem BioAssay
# Several values for one entry are separate records, joined by “and”; a condition that tells them apart may be missing. Identical values can stand only once. Activity calls are given as the source filed them.
# What was measured:
# [1] = anti-His antibody binders, primary screen, artefact control for SMM control protein annotation, biochemical, small-molecule microarray, 635 nm fluorescence (AID 1128); details: anti-His Alexa647 antibody binding, higher = more signal;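 note: score merges feature fluorescence with signal-to-noise for each printed compound spot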
# [2] = test system: Human papillomavirus type 1a E7 protein (residues 1-88); assay: HPV1a E7 small-molecule binders, primary screen, biochemical, small-molecule microarray, residues 1-88, 635 nm (AID 1129); details: small-molecule microarray binding, fluorescence 635 nm; higher = more signal
# [3] = biological target: Focal adhesion kinase 1 (Homo sapiens) (UniProt Q05397); assay: small-molecule microarray binders of FAK, primary screen, biochemical, 635/667 nm fluorescence, BSA, DTT (AID 1130); details: PTK2 binding, 635 nm fluorescence, higher = more signal;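 note: composite of spot emission at 667 nm and signal to noise over triplicate slides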
# [4] = test system: Fibrinogen (Alexa647-labelled); assay: fibrinogen binders on compound microarrays, profiling panel, artefact control for SMM control-protein annotation, biochemical, small-molecule microarray, 635/667 nm fluorescence (AID 1131); details: fibrinogen-A647 binding fluorescence, higher = more signal;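 note: z-score merges 667 nm fluorescence with per-spot signal-to-noise over triplicate slides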
# [5] = biological target: Follistatin (Homo sapiens) (UniProt P19883); assay: follistatin binders on small-molecule microarrays, primary screen, biochemical, small-molecule microarray, 635/667 nm fluorescence (AID 1132); details: FST binding, 635 nm fluorescence, higher = more signal
# [6] = biological target: Fibroblast growth factor 2 (Homo sapiens) (UniProt P09038); assay: FGF2 binders on small-molecule microarrays, primary screen, biochemical, small-molecule microarray, 635/667 nm fluorescence (AID 1133); details: small-molecule microarray binding, FGF2, fluorescence 635/667; higher = more signal
# [7] = mitochondrial membrane potential change in A549 cells, profiling panel, cell-based, JC-1 fluorescence, basal, 24 h, 100 nL (AID 1138); details: higher = more signal;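 note: A549 lung adenocarcinoma cells under basal conditions with no added stimulus; test concentration not given here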
# Lefty1 = Lefty1 binders on small-molecule microarrays, primary screen, biochemical, small-molecule microarray, 635/667 nm fluorescence (AID 1139); details: small-molecule microarray binding, fluorescence 635/667; higher = more signal
# [8] = test system: wheat germ agglutinin (Triticum aestivum), Alexa647-labelled; assay: wheat germ agglutinin binders on compound microarrays, profiling panel, artefact control for SMM control-protein annotation, biochemical, small-molecule microarray, 635/667 nm fluorescence (AID 1140); details: WGA-A647 binding, 635 nm fluorescence, higher = more signal;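 note: score merges 667 nm feature emission with signal to noise over triplicate slides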
# [9] = biological target: Luciferin 4-monooxygenase (Photinus pyralis) (UniProt P08659); assay: firefly luciferase enzyme inhibitors, primary screen, biochemical, luminescence, purified enzyme, 2006 set (AID 1141); details: SteadyGlo luminescence, 30 min, higher = more signal, called active from +8 up or from −8 down;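 note: cell-free assay with purified firefly luciferase at 100 ng per well in PBS; test concentration not given here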
# Chain of Luciferin 4-monooxygenase (Photinus pyralis) (P08659 whole entry, looked up): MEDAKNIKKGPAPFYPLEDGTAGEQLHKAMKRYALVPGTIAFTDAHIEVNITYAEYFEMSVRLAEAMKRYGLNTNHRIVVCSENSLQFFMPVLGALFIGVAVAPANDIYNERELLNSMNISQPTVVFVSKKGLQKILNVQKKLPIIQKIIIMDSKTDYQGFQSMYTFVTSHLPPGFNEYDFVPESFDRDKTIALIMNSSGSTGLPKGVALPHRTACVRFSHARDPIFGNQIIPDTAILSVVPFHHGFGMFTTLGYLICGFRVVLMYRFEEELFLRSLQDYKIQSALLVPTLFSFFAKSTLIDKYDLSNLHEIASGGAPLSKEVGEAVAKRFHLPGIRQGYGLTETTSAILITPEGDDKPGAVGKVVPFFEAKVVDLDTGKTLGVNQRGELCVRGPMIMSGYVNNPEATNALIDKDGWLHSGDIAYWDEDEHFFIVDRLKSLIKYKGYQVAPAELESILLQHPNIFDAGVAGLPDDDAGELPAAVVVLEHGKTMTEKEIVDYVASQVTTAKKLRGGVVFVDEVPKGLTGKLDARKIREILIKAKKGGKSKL
# Chain of Fibroblast growth factor 2 (Homo sapiens) (P09038 whole entry, looked up): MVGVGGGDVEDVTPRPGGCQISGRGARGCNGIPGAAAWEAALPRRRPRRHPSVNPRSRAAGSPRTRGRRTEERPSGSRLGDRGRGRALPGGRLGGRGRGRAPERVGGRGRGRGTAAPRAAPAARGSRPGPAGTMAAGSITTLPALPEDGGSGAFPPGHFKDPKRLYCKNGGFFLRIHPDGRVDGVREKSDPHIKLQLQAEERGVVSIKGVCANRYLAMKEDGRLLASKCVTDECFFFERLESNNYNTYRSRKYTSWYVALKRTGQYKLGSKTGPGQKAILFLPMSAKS
# Chain of Follistatin (Homo sapiens) (P19883 whole entry, looked up): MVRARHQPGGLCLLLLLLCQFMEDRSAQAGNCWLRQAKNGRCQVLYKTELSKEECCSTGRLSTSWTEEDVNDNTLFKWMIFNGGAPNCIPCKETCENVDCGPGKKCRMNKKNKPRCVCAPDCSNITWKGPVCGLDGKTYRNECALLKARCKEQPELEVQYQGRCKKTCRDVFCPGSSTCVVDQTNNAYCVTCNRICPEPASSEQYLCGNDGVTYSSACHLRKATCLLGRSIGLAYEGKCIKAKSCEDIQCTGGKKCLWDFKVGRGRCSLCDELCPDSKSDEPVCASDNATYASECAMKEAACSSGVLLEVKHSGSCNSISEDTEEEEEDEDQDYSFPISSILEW
# Chain of Focal adhesion kinase 1 (Homo sapiens) (Q05397 whole entry, looked up): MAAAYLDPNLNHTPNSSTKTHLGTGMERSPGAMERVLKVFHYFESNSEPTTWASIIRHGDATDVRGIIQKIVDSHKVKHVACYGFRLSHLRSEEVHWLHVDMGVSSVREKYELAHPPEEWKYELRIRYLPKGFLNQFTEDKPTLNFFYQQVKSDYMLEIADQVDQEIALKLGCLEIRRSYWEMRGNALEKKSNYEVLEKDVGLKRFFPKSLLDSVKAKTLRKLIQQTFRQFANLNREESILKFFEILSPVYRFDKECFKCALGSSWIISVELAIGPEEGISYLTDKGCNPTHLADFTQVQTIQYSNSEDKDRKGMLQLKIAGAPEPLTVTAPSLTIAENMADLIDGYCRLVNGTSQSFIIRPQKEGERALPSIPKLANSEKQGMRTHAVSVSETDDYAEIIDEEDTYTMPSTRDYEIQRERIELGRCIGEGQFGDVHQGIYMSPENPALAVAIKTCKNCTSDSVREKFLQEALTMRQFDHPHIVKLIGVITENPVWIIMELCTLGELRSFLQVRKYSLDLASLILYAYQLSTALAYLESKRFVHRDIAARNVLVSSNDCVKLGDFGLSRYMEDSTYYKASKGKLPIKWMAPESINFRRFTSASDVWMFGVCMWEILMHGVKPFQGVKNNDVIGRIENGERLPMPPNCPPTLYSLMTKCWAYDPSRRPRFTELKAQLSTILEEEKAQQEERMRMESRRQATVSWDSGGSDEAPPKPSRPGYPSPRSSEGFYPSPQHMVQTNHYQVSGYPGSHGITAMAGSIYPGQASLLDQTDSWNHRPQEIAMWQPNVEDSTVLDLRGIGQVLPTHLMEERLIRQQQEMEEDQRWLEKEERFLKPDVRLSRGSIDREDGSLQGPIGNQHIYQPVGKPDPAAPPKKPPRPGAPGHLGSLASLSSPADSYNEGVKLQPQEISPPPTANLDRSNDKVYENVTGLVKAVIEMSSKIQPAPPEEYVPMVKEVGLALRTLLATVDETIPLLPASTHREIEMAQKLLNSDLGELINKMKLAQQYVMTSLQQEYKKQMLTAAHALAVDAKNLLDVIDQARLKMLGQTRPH
Structure (SMILES),composite z-score [1],composite z-score [2],composite z-score [3],composite z-score [4],composite z-score [5],composite z-score [6],z-score [7],composite z-score (Lefty1),composite z-score [8],z-score [9]
CCOC(=O)[C@@H]1CC2O[C@]23C[C@@H]1C(=O)N1CCC[C@@H]1[C@H]3O[Si](C)(C)C(C)(C)C (stereo not given in full),-0.423 and -0.146,-0.853 and 0.0436,0.623 and 0.0915,-0.607 and -0.0382,-0.568 and 0.342,0.0471 and 1.14,-0.944 and -0.261,-0.0485 and 0.69,-0.616 and -0.276,0.316 (inactive) and 0.32 (inactive)
COC(=O)C1=C(C)N(Cc2ccccc2)C2=C3C(=O)N(C)C(=O)[C@@H]3[C@@](O)(C(=O)OC)C(=O)N2[C@@H]1c1ccccc1,0.21 and -0.0385,0.311 and 0.614,0.128 and 0.276,0.269 and 0.335,0.355 and 0.223,0.55 and 0.24,0.286 and 0.239,-0.0227 and 0.627,0.129 and -0.0358,-0.598 (inactive) and -2.38 (inactive)
CC(C)=NO[C@@H](C)c1cc(-c2c(C)cc(C)cc2C)no1,1.01,-0.705,0.0218,-0.268,0.0215,0.0248,-0.114,0.0782,-0.418,0.389 (inactive)
CCOC(=O)[C@@H]1CC=C2CC1C(=O)N1CCC[C@@H]1[C@H]2O[Si](C)(C)C(C)(C)C (stereo not given in full),-1.02 and -0.542,-0.419 and -0.434,-0.758 and -0.489,-0.454 and -1.61,-0.76 and -0.645,-0.424 and -0.469,-0.827 and -0.338,-0.224 and -0.132,-0.992 and -0.976,0.0411 (inactive) and 0.838 (inactive)
C=CCN(CCCCC)C(=O)C1N(CCCCCCO)C(=O)C2C(C(=O)O)C3C=CC21O3 (stereo not given),-2.31 and 0.41,-0.813 and -0.519,-0.687 and -0.922,-1.63 and -1.36,-2.64 and -1.13,-2.25 and -2.14,-0.194 and 0.588,-1.55 and -1.07,-1.8 and -0.883,0.0975 (inactive) and -0.324 (inactive)
Cc1ccc(S(=O)(=O)N[C@H]2COC(=O)[C@@H](C)COC(=O)[C@H](C)NC(=O)CC=C[C@H]2C)cc1,-0.293,-0.336,-0.295,-0.343,0.162,1.09,0.637,0.72,-0.634,-0.402 (inactive)
C=C[C@@H](OC)[C@H](O)c1ccc(OC)c(O)c1,0.0608 and -0.368,-0.285 and -1.14,-0.294 and -1.03,-0.267 and -0.492,1.03 and 0.477,0.731 and 0.0203,-0.366 and 0.877,0.85 and -0.493,-0.368 and 0.0786,0.318 (inactive) and -0.905 (inactive)
COC(=O)C1=C(C)N(Cc2ccccc2)[C@]23O[C@](C(=O)OC)(C(=O)N2[C@@H]1c1ccccc1)[C@@H](C(=O)OC)[C@H]3C(=O)OC,0.297 and 1.07,-0.813 and 0.143,-0.277 and 0.2,-2.79 and -0.188,-0.998 and 0.452,-0.179 and 0.403,0.604 and 0.301,-0.625 and 0.747,0.753 and -0.487,-0.781 (inactive) and -1.8 (inactive)
